Hits are enriched below; roughly 1.6% of the tested compounds scored in any of these assays.
KCNQ2 enhance = KCNQ2 (rat) channel potentiation | O88943 | CHO-K1 KCNQ2, FluxOR thallium flux fluorescence; active compounds read high | B-score at 10 µM | actives 0.54% (n = 310,000) | AID 2239;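 active means fluorescence ratio B-score at least 3 SD of library B-scores, with initial fluorescence B-score within 3 of them, cut at about 5.3 in these data; same plate scores as AID 2156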;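 further: B-score of peak minus minimum over baseline fluorescence ratio after K+ and Tl+ stimulus; positive B-score means potentiation of KCNQ2 with more thallium influx and brighter signal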
KCNQ2 block = KCNQ2 (rat) channel inhibition. CHO-K1 KCNQ2, FluxOR thallium flux, 20 min; active compounds read low. B-score at 10 µM. actives 1.1% (n = 310,000). AID 2156;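 active means fluorescence ratio B-score at most minus 3 library SDs, with starting brightness B-score within 2 library SDs, cut at about -5.5 in these data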
KCNQ2 inh conf = confirmation of rat KCNQ2 potassium channel inhibitors. shares compounds with KCNQ2 block. KCNQ2-expressing cells, thallium flux, inhibition; active compounds read low. activity change, negative = inhibition, % at 10 µM. actives 57% (n = 1,000). AID 493025;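 further: 0% = vehicle wells and values are ratio percent relative to vehicle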
KCNQ1 spec = KCNQ2 inhibitor that also affects human KCNQ1 channel. shares compounds with KCNQ2 block. activity change, negative = inhibition, % at 10 µM. actives 15% (n = 1,000). KCNQ1-expressing cells, FluxOR thallium flux fluorescence; active compounds read low;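 active means activity change at least 3 SD of negative controls below their mean in both duplicate wells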;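 further: CHO cells stably transfected with KCNQ1 and depolarized by potassium stimulus; peak minus minimum fluorescence over baseline after thallium addition; 0% = vehicle negative control and -100% = blank without thallium stimulus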
Target sequence (P51787 whole entry, looked up): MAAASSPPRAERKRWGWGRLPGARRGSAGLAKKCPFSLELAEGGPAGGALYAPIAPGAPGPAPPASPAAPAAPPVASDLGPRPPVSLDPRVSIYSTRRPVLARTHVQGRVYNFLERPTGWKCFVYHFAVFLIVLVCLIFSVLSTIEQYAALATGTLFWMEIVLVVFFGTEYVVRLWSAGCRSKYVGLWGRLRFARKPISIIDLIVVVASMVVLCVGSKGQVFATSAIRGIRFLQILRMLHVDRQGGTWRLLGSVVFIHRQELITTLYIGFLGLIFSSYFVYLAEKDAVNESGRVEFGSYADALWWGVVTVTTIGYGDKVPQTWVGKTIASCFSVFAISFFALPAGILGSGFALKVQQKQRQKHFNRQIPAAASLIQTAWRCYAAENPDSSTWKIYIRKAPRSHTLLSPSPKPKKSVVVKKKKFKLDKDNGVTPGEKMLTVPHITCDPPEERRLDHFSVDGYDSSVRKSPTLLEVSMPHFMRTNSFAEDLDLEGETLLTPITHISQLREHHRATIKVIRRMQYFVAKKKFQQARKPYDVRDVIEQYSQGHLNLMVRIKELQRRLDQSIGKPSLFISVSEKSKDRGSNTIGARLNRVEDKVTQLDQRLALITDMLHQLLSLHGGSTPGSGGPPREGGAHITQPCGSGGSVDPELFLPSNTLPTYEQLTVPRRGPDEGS
CHO parental ctr = counter-screen for KCNQ2 inhibitors: effect in parental CHO cells; shares compounds with KCNQ2 block; thallium flux counter-screen; active compounds read low; activity change, % at 10 µM; actives 14% (n = 1,000);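 further: 0% = vehicle negative controls with stimulus buffer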
KCNQ2 inh confirm = blocks rat KCNQ2 current in automated patch clamp | shares compounds with KCNQ2 block | KCNQ2-expressing cells | calls only at 10 µM | actives 49% (n = 550) | AID 588531
* hit, by the source's call; i = inactive; · = not tested or not shown; + = active, no number. Unless noted, how the calls were made is not given here.

SMILES	KCNQ2 enhance	KCNQ2 block	KCNQ2 inh conf	KCNQ1 spec	CHO parental ctr	others
Nc1nc(COc2ccccc2C=O)nc(Nc2ccccc2)n1	1.7	i	·	·	·
CC(=O)Nc1ccc(N=Nc2ccc(O)cc2)cc1	0.61	i	·	·	·
Cc1ccc2nc(-c3cccc(Br)c3)cc(C(=O)NCC3CCCO3)c2c1 (centres undefined)	·	i	·	·	·
CCN1C(=O)[C@@H]2C(C(=O)c3cnccn3)=NN[C@@H]2C1=O	·	i	·	·	·
O=C(NCc1ccco1)c1ccc(Cn2c(=O)c3ccccc3n(Cc3cccc(F)c3)c2=O)cc1	·	i	·	·	·
CN(C)c1nc(F)c(F)c(S(=O)(=O)c2ccccc2)c1F	·	i	·	·	·
COc1ccc(-c2[nH]ncc2-c2cnn(-c3ccccc3)c2)c(O)c1	-7.7	-7.7*	i	i	i
COc1ccc(NC(=O)CCCN2C(=O)C(c3ccccc3)Oc3cccnc32)cc1OC (centres undefined)	0.35	i	·	·	·
CCN1C(C(=O)c2ccccc2)=C(Nc2ccccc2C)c2ccccc2S1(=O)=O	-6.9	-6.9*	-34%*	-27%*	i	KCNQ2 inh confirm=i
COc1ccc(C(=O)Nc2c(Cl)cc(Cl)cc2C(=O)N2CCOCC2)cc1	0.26	i	·	·	·
COCCN(Cc1ccccc1)C(=O)c1cc(-c2ccc(OC)c(OC)c2)nc2ccccc12	-8.9	-8.9*	-30%*	i	i	KCNQ2 inh confirm=+
COC(=O)c1cc(C)sc1NC(=O)CSc1ncccn1	·	i	·	·	·
Cc1ccc(-c2cc(C(=O)NCc3cnn(C)c3C)c3cc(Br)ccc3n2)cc1	-9.2	-9.2*	-34%*	i	i	KCNQ2 inh confirm=+
Cc1cc(Cl)cc(C)c1OCCNCc1ccccc1	-6.9	-6.9*	i	i	i
CC(C)C(c1nnnn1C(C)(C)C)N1CCC(Cc2ccccc2)CC1 (centres undefined)	·	i	·	·	·
NC(=O)c1ccc(CSc2nc3ccccc3s2)cc1	0.88	i	·	·	·
CSCC[C@H](N)C(=O)N1CCC(C(=O)N[C@H](C)C(=O)Nc2ccc(C(C)C)cc2)CC1	1.4	i	·	·	·
O=C(CCn1c(=O)c2cccn2c2cccnc21)N1CCN(c2cccc(Cl)c2)CC1	·	i	·	·	·
COc1ccc(C(O)(C2CCCCC2)C(CN2CCOCC2)c2ccccc2)cc1 (centres undefined)	·	i	·	·	·
CN(C)CCN(C(=O)c1ccc2c(c1)OCCO2)c1nc2cc3c(cc2s1)OCO3	·	i	·	·	·
O=C(/C=C/c1ccccc1Cl)N(c1ccccn1)C1CCCCC1	-7.4	-7.4*	i	i	i
C=CCn1c(SCC(N)=O)nc2sc3c(c2c1=O)CCC3	-9.3	-9.3*	i	i	i
Cc1cc(Cl)ccc1OCC(=O)NCCOc1nc(N2CCCCC2)nc(N2CCOCC2)n1	·	i	·	·	·
NS(=O)(=O)c1ccc(NC(=S)NNC(=O)c2ccc(Br)o2)cc1	·	i	·	·	·
O=C(Sc1nnc(-c2ccccc2)o1)N1c2ccccc2Sc2ccccc21	-6.8	-6.8*	i	i	i
SMILES	KCNQ2 enhance	KCNQ2 block	KCNQ2 inh conf	KCNQ1 spec	CHO parental ctr	others
COc1ccccc1OCC(=O)Nc1cc(Cl)ccc1Oc1ccccc1	-10	-10*	-32%*	-35%*	-30%*	KCNQ2 inh confirm=+
O=C(CCCN1C(=O)C(c2ccccc2)Oc2cccnc21)Nc1ccccc1Cl (centres undefined)	0.1	i	·	·	·
CC(C)(C)c1cccc(OCCCSc2ncccn2)c1	-9.2	-9.2*	i	i	i
Cc1cccc(-c2cc3nc(-c4ccccc4)cc(N4CCC5(CC4)OCCO5)n3n2)c1	-8.1	-8.1*	-30%*	i	i	KCNQ2 inh confirm=i
Cc1ccccc1NC1=C(C(=O)c2ccccc2)N(C)S(=O)(=O)c2ccccc21	-8.1	-8.1*	-29%*	i	i	KCNQ2 inh confirm=+
O=C1CC(c2ccco2)Cc2nc(N3CCc4ccccc4C3)ncc21 (centres undefined)	-10	-10*	-27%*	i	i	KCNQ2 inh confirm=i
CCc1ccc(N(CC(=O)N2CCOCC2)S(C)(=O)=O)cc1	0.9	i	·	·	·
Cc1cccc(-c2nc(CN3CCCC(C(=O)NC4CCCCCC4)C3)c(C)o2)c1 (centres undefined)	-9.7	-9.7*	-28%*	i	i	KCNQ2 inh confirm=+
CC(C)P(=O)(Cc1cccc(C#N)c1)C(C)C	·	i	·	·	·
O=C(CN1C(=O)c2ccccc2C1=O)Nc1ccc(Cl)cn1	0.84	i	·	·	·
Cc1ccccc1C(=O)Oc1cccc(Nc2ncnc3ccccc23)c1	-9.6	-9.6*	i	i	i
Cc1cc(NC(=O)C2CCCCC2)ccc1NC(=O)c1ccccc1Cl	·	i	·	·	·
CO/N=C(/COc1ccc(F)cc1)c1ccc(OC)cc1	·	i	·	·	·
CCOc1ccc(OCc2ccc(C(=O)N3CCCCC3)o2)cc1	0.18	i	·	·	·
Cc1cc(-c2nnc(-c3ccccc3)c(-c3ccccc3)n2)c(C)o1	-9.9	-9.9*	i	i	i
CCN1CCN(c2ccc(N3CCN(C(=O)c4ccc(Br)o4)CC3)nn2)CC1	·	i	·	·	·
CCOC(=O)C1(Cc2ccccc2C(F)(F)F)CCN(C2CCN(C(C)C)CC2)CC1	2.3	i	·	·	·
Cc1nn2c(=O)cc(COC(=O)c3ccc(S(=O)(=O)N4CCCCC4)cc3)nc2s1	0.04	i	·	·	·
CC(C)(C)N1C(=O)[C@H]2[C@@H](c3ccc(Br)cc3)N3C(=O)N(c4cccc(Cl)c4)C(=O)[C@@]3(Cc3ccccc3)[C@H]2C1=O	·	i	·	·	·
COC(=O)c1ccc(NS(=O)(=O)NC(=O)c2cn(C)c3ccccc23)cc1	·	i	·	·	·
COCCN(C(=O)Cc1cccs1)C(C(=O)NCc1ccc(OC)cc1)c1ccc(C(C)C)cc1 (centres undefined)	-8.6	-8.6*	-35%*	i	i	KCNQ2 inh confirm=+
CCn1c(SCC(=O)NC2CCCc3ccccc32)nnc1-c1cccs1 (centres undefined)	·	i	·	·	·
O=C(NC(O)C(=O)c1ccc(F)cc1)c1ccc(F)cc1 (centres undefined)	0.3	i	·	·	·
O=C(COC(=O)Cc1n[nH]c(=O)c2ccccc12)Nc1ccc(Cl)cc1F	·	i	·	·	·
COc1cc(-c2cc(C(=O)N(C)Cc3ccccc3)c3ccccc3n2)cc(OC)c1OC	-7.2	-7.2*	-28%*	i	i	KCNQ2 inh confirm=+
SMILES	KCNQ2 enhance	KCNQ2 block	KCNQ2 inh conf	KCNQ1 spec	CHO parental ctr	others
CCS(=O)(=O)n1nc(-c2ccccc2)nc1SC	·	i	·	·	·
O=C(NCCn1cc(SCc2ccccc2)c2ccccc21)c1ccccc1F	-8.2	-8.2*	i	i	i
N/C(=N\OC(=O)CCC1CCCC1)c1ccc([N+](=O)[O-])cc1	0.44	i	·	·	·
CC(CCc1ccc(O)cc1)NC1C2CC3CC(C2)CC1C3 (centres undefined)	0.58	i	·	·	·
Cn1cc(C(=O)N2CCc3ccccc32)cn1	1.4	i	·	·	·
Cc1ccccc1OCc1nnc(SCC(=O)N2CCc3ccccc32)n1C	2	i	·	·	·

Assay outcomes from PubChem.
